Measured values taken from the supplement of paper PMC10849652.
Of roughly 8,800 targets only a part is listed; those with a hit were picked by preference. About 0.5% of all pairs of compound and target were hits.

Key:
Test in all cases: log2 fold change, soluble protein after heating vs DMSO (PISA); higher = thermal stabilisation; K562 lysate, 10 uM; active = over 0.2 and 3.5 SD of the protein, either way, in both replicates (recomputed)
[1] = compound: CS(=O)(=O)CCNCc1ccc(-c2ccc3ncnc(Nc4ccc(OCc5cccc(F)c5)c(Cl)c4)c3c2)o1 [lapatinib]
Outline: (§1)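 To prepare the extract, K562 pellets were dounce-homogenised in PBS pH 7.4 with 1 mM MgCl2, giving crude material at 1 mg/mL protein. This was treated with 10 μM compound for 30 min, then heated in aliquots for 3 min over 48°C-58°C before pooling and addition of NP-40 to 0.5% at 4°C. Centrifugation at 21,000xg for 90 min left soluble protein in the supernatant, which TMTpro 16plex LC-MS/MS quantified with equalised channel sums. Results are log-two fold changes in thermal stability compared with solvent controls, from duplicates.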

[2] = compound: CS(=O)(=O)N1CCN(Cc2cc3nc(-c4cccc5[nH]ncc45)nc(N4CCOCC4)c3s2)CC1 [pictilisib]
Outline: as §1

[3] = compound: C[C@@H](Oc1cc(-c2cnn(C3CCNCC3)c2)cnc1N)c1c(Cl)ccc(F)c1Cl [crizotinib]
Outline: as §1

[4] = compound: C[C@H](C1=CC=C(C=C1)C(=O)NC2=C3C=CNC3=NC=C2)N
Outline: as §1

[5] = compound: C[C@H](Nc1ncnc2nc[nH]c12)c1cc2cccc(Cl)c2c(=O)n1-c1ccccc1 [duvelisib]
Outline: as §1

[6] = compound: Cc1cc(Nc2cc(CN3CCOCC3)c3nc(C)c(Cc4ccc(Cl)cc4F)n3n2)n[nH]1 [gandotinib]
Outline: as §1

[7] = compound: Cc1cc(Nc2cc(N3CCN(C)CC3)nc(Sc3ccc(NC(=O)C4CC4)cc3)n2)n[nH]1 [tozasertib]
Outline: as §1

[8] = compound: Cc1ccc(-n2nc(C(C)(C)C)cc2NC(=O)Nc2ccc(OCCN3CCOCC3)c3ccccc23)cc1 [doramapimod]
Outline: as §1

[9] = compound: Cc1ccc(NC(=O)c2ccc(CN3CC[C@H](N(C)C)C3)c(C(F)(F)F)c2)cc1Nc1nccc(-c2cncnc2)n1 [bafetinib]
Outline: as §1

[10] = compound: Cc1cccc(CC(=O)N2CCc3c2ccc(-c2cn(C)c4ncnc(N)c24)c3F)n1
Outline: as §1

[11] = compound: Cc1cn(-c2cc(NC(=O)c3ccc(C)c(Nc4nccc(-c5cccnc5)n4)c3)cc(C(F)(F)F)c2)cn1 [nilotinib]
Outline: as §1

[12] = compound: Cc1nc(Nc2n[nH]c3c2CN(C(=O)N[C@H](CN(C)C)c2ccccc2)C3(C)C)c2sccc2n1
Outline: as §1

[13] = compound: Cc1nc(Nc2ncc(C(=O)Nc3c(C)cccc3Cl)s2)cc(N2CCN(CCO)CC2)n1 [dasatinib]
Outline: as §1

[14] = compound: Cc1ncc(-c2ccnc(Nc3ccc(S(C)(=O)=O)cc3)n2)n1C(C)C
Outline: as §1

[15] = compound: Cn1cc(-c2ccc3c(c2)CCN3C(=O)Cc2cccc(C(F)(F)F)c2)c2c(N)ncnc21
Outline: as §1

[16] = compound: Cn1cc(CNCC2CCN(c3ncc(C(=O)NO)cn3)CC2)c2ccccc21 [quisinostat]
Outline: as §1

[17] = compound: Cn1cncc1[C@@](N)(c1ccc(Cl)cc1)c1ccc2c(c1)c(-c1cccc(Cl)c1)cc(=O)n2C [tipifarnib]
Outline: as §1

[18] = compound: NC(=O)Nc1cc(-c2cccc(F)c2)sc1C(=O)N[C@H]1CCCNC1
Outline: as §1

[19] = compound: NC(=O)c1cnc(N[C@@H]2CCCC[C@@H]2N)nc1Nc1cccc(-n2nccn2)c1
Outline: as §1

[20] = compound: NC1(c2ccc(-c3nc4ccn5c(=O)[nH]nc5c4cc3-c3ccccc3)cc2)CCC1
Outline: as §1

Measured: log2 fold change

ENGASE (UniProt Q8NFI3)
Chain of UniProt Q8NFI3 (Q8NFI3 whole entry, looked up): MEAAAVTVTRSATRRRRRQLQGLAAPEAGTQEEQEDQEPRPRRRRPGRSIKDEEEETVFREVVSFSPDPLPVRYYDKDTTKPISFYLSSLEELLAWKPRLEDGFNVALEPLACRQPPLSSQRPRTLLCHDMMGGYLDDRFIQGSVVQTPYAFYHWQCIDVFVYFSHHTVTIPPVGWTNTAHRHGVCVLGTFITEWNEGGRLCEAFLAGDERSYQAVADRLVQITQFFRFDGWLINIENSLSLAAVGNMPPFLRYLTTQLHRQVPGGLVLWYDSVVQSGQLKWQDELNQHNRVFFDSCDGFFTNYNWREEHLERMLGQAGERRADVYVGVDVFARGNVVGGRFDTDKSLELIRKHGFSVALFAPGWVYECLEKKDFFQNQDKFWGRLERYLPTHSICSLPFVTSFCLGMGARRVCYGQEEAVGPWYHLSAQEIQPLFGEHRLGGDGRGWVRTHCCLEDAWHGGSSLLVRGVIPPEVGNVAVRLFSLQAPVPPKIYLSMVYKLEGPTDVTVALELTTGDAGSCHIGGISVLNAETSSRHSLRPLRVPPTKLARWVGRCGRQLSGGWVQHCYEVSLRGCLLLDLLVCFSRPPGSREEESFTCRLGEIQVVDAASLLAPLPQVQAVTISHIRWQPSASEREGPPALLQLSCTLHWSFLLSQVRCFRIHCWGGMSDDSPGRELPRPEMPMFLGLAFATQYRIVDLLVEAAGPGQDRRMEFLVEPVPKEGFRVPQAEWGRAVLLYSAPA
inactive: [1] -0.02 | [2] 0 | [3] 0.011 | [4] -0.048 | [5] -0.025 | [6] 0.116 | [7] 0.051 | [8] 0.033 | [9] 0.003 | [10] 0.148 | [11] 0.02 | [12] -0.083 | [13] 0.029 | [14] -0.034 | [15] 0.028 | [16] 0.009 | [17] 0.043 | [18] -0.04 | [19] 0.011 | [20] -0.025

GGA2 (UniProt Q9UJY4)
inactive: [1] -0.024 | [2] -0.037 | [3] -0.029 | [4] 0.023 | [5] -0.002 | [6] -0.131 | [7] 0.007 | [8] -0.024 | [9] -0.046 | [10] -0.004 | [11] -0.028 | [12] -0.047 | [13] -0.043 | [14] 0 | [15] 0.032 | [16] -0.022 | [17] -0.003 | [18] 0.066 | [19] 0.043 | [20] 0.001

FASTKD2 (UniProt Q9NYY8)
inactive: [1] -0.028 | [2] -0.001 | [3] -0.032 | [4] -0.067 | [5] 0.026 | [6] -0.049 | [7] -0.013 | [8] 0.028 | [9] -0.028 | [10] 0.05 | [11] -0.019 | [12] -0.006 | [13] -0.006 | [14] 0.016 | [15] -0.026 | [16] -0.027 | [17] -0.02 | [18] 0.049 | [19] 0.027 | [20] 0.015

FMNL1 isoform 3 (UniProt O95466)
Chain of UniProt O95466 (O95466 whole entry, looked up): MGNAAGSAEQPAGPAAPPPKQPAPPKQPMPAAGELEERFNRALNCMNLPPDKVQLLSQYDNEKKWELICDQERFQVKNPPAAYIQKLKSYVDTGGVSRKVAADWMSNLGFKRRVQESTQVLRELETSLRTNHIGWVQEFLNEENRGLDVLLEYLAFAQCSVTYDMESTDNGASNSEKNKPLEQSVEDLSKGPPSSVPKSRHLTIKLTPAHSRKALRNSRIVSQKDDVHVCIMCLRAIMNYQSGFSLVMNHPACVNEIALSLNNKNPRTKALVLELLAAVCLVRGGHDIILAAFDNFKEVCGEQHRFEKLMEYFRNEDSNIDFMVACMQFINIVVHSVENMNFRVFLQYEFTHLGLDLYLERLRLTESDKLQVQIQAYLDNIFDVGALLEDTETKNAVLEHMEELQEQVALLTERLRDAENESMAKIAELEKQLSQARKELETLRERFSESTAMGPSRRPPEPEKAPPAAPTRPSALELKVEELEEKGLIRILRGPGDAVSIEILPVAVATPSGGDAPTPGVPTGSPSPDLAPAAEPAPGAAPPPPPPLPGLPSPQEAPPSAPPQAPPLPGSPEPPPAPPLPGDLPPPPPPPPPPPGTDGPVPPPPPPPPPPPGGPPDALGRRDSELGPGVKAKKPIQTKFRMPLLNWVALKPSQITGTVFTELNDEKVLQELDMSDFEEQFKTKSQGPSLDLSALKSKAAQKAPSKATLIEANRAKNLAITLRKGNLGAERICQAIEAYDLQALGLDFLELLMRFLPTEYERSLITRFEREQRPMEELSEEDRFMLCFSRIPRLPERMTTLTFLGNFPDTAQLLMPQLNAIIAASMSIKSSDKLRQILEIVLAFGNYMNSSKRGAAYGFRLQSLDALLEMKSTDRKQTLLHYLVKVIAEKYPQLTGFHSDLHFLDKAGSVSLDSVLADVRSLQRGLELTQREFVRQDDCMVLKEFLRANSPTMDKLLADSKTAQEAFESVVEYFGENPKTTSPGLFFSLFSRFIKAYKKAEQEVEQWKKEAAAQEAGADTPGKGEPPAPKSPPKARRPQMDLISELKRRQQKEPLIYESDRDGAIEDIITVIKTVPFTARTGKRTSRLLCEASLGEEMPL
inactive: [1] 0.058 | [2] 0.005 | [3] -0.013 | [4] 0.044 | [5] 0 | [6] -0.056 | [7] -0.051 | [8] 0.048 | [9] -0.055 | [10] 0.042 | [11] -0.174 | [12] -0.043 | [13] -0.13 | [14] -0.135 | [15] 0.009 | [16] -0.047 | [17] -0.038 | [18] -0.051 | [19] 0.012 | [20] -0.042

ERLIN1 (UniProt O75477)
inactive: [1] -0.041 | [2] -0.01 | [3] 0.032 | [4] -0.094 | [5] -0.011 | [6] 0.033 | [7] 0.019 | [8] 0.048 | [9] -0.027 | [10] 0.03 | [11] 0.011 | [12] -0.031 | [13] -0.01 | [14] -0.034 | [15] 0.033 | [16] 0.107 | [17] 0.049 | [18] -0.047 | [19] -0.009 | [20] 0.035

ETFRF1 (UniProt Q6IPR1)
inactive: [1] 0.021 | [2] -0.01 | [3] -0.004 | [4] 0.112 | [5] -0.004 | [6] -0.087 | [8] -0.057 | [9] -0.039 | [10] -0.039 | [11] -0.038 | [12] 0.032 | [13] -0.01 | [14] -0.02 | [15] 0.062 | [16] 0.088 | [17] 0.117 | [18] -0.028 | [19] 0.071 | [20] 0.046

EMC7 (UniProt Q9NPA0)
active: [4] -0.353
inactive: [1] -0.03 | [2] 0.024 | [3] 0.012 | [5] -0.041 | [6] 0.077 | [7] 0.02 | [8] 0.011 | [9] -0.031 | [10] 0.174 | [11] 0.047 | [12] -0.015 | [13] -0.022 | [14] 0.027 | [15] 0.001 | [16] -0.006 | [17] -0.014 | [18] -0.003 | [19] 0.014 | [20] -0.073

FASTKD5 (UniProt Q7L8L6)
Chain of UniProt Q7L8L6 (Q7L8L6 whole entry, looked up): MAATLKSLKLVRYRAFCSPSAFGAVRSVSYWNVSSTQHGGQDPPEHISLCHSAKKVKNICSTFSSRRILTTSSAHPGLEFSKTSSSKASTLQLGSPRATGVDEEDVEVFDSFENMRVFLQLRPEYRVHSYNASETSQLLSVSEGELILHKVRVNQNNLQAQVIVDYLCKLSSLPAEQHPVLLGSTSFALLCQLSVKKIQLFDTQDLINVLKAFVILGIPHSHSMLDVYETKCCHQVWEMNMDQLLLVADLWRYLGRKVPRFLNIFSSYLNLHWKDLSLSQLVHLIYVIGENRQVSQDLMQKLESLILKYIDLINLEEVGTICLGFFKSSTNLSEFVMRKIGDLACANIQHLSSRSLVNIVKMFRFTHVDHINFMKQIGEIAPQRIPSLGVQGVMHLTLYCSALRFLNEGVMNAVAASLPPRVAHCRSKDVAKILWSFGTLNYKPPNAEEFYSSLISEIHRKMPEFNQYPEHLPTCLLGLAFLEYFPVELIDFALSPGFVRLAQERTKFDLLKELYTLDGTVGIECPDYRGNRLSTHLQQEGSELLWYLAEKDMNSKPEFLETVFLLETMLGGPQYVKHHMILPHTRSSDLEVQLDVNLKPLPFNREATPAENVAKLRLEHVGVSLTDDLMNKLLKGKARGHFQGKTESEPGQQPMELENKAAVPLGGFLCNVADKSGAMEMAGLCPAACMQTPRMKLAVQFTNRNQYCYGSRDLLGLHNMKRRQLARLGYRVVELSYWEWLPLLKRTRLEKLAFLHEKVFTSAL
inactive: [1] -0.025 | [2] 0.085 | [3] -0.075 | [4] 0.089 | [5] -0.042 | [6] -0.193 | [7] 0.056 | [8] 0.036 | [9] 0.169 | [10] -0.056 | [11] -0.072 | [12] 0.032 | [13] -0.006 | [14] 0.113 | [15] -0.027 | [16] -0.053 | [17] 0.003 | [18] 0.004 | [19] 0.054 | [20] 0.013

GDPD1 (UniProt Q8N9F7)
Chain of UniProt Q8N9F7 (Q8N9F7 whole entry, looked up): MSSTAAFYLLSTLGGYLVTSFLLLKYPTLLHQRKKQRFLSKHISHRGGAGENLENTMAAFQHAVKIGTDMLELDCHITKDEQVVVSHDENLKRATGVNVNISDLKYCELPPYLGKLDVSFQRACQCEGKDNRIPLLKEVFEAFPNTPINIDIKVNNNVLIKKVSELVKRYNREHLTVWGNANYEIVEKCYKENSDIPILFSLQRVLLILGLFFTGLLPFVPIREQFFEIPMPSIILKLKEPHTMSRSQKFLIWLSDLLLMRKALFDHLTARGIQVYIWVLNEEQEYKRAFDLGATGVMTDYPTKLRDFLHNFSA
inactive: [1] 0.03 | [2] -0.042 | [3] -0.157 | [4] 0.001 | [5] 0.049 | [6] 0.164 | [7] -0.029 | [8] 0.027 | [9] 0.022 | [10] 0.007 | [11] -0.047 | [12] 0.011 | [13] 0.026 | [14] 0.011 | [15] -0.05 | [16] -0.056 | [17] 0.024 | [18] -0.02 | [19] 0.053 | [20] -0.017

ELF2 (UniProt Q15723)
Chain of UniProt Q15723 (Q15723 whole entry, looked up): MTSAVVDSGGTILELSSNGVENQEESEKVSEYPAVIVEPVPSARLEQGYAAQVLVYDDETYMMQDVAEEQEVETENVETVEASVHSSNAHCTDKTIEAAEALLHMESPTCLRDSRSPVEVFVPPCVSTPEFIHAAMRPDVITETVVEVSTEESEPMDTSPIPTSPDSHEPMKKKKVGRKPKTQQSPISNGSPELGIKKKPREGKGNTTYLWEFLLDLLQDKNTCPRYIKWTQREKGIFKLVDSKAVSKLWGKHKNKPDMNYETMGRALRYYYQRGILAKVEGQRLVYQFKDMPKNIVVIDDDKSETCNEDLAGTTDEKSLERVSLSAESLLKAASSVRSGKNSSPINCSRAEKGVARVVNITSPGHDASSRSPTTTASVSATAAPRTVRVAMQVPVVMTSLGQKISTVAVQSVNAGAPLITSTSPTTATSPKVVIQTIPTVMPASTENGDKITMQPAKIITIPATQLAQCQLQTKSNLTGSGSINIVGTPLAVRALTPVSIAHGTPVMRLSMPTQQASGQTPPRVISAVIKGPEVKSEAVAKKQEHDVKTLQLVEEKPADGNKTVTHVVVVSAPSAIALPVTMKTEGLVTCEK
active: [1] 0.256
inactive: [2] 0.039 | [3] -0.085 | [4] 0.033 | [5] 0.072 | [6] -0.046 | [7] -0.033 | [8] -0.042 | [9] -0.119 | [10] -0.075 | [11] 0.032 | [12] -0.007 | [13] -0.105 | [14] 0.065 | [15] 0.068 | [16] 0.026 | [17] -0.043 | [18] -0.035 | [19] -0.02 | [20] 0.032

EIF1 (UniProt P41567)
inactive: [1] 0.053 | [2] 0.016 | [3] 0.002 | [4] -0.051 | [5] 0.044 | [6] 0.068 | [7] -0.008 | [8] -0.092 | [9] 0.052 | [10] 0.021 | [11] 0.126 | [12] 0.084 | [13] 0.001 | [14] 0.142 | [15] -0.03 | [16] 0.133 | [17] 0 | [18] -0.018 | [19] -0.076 | [20] -0.032

GALNT2 (UniProt Q10471)
inactive: [1] -0.016 | [2] -0.039 | [3] 0.009 | [4] -0.074 | [5] -0.044 | [7] 0.047 | [8] -0.014 | [9] -0.002 | [10] 0.18 | [11] -0.02 | [12] -0.054 | [13] 0.003 | [14] 0.008 | [15] 0.008 | [16] 0.081 | [17] -0.067 | [18] -0.004 | [19] -0.002 | [20] -0.031
active: [6] 0.272

FTSJ3 (UniProt Q8IY81)
Chain of UniProt Q8IY81 (Q8IY81 whole entry, looked up): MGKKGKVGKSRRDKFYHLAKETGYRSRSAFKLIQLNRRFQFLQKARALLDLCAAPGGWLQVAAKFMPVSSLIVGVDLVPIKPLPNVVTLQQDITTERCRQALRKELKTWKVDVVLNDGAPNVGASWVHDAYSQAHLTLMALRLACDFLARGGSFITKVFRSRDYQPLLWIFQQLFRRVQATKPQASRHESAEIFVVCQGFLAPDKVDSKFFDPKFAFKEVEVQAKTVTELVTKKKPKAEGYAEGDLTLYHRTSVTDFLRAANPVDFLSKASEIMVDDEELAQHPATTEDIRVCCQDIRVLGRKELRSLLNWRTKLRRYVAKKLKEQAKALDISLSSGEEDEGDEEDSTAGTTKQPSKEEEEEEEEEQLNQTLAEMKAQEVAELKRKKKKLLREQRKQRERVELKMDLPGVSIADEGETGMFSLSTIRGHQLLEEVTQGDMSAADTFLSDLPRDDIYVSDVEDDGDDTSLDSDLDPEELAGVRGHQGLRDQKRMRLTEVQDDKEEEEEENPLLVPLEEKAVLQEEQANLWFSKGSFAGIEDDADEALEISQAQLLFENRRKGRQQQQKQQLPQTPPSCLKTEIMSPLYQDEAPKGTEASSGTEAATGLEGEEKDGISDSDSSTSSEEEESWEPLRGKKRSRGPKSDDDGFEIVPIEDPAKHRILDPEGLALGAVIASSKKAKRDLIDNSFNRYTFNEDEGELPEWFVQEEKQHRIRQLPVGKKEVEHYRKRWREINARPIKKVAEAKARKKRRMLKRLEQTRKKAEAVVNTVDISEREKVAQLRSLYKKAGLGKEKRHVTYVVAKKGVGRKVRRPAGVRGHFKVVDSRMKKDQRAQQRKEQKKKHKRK
inactive: [1] 0.013 | [2] 0.023 | [3] -0.037 | [4] -0.031 | [5] -0.01 | [6] -0.019 | [7] -0.019 | [8] -0.025 | [9] 0.013 | [10] 0.031 | [11] 0.001 | [12] -0.025 | [13] 0.021 | [14] 0.016 | [15] -0.001 | [16] 0.066 | [17] -0.046 | [18] 0.047 | [19] 0.033 | [20] -0.015

DYNC1I2 isoform 2 (UniProt Q13409)
Chain of UniProt Q13409 (Q13409 whole entry, looked up): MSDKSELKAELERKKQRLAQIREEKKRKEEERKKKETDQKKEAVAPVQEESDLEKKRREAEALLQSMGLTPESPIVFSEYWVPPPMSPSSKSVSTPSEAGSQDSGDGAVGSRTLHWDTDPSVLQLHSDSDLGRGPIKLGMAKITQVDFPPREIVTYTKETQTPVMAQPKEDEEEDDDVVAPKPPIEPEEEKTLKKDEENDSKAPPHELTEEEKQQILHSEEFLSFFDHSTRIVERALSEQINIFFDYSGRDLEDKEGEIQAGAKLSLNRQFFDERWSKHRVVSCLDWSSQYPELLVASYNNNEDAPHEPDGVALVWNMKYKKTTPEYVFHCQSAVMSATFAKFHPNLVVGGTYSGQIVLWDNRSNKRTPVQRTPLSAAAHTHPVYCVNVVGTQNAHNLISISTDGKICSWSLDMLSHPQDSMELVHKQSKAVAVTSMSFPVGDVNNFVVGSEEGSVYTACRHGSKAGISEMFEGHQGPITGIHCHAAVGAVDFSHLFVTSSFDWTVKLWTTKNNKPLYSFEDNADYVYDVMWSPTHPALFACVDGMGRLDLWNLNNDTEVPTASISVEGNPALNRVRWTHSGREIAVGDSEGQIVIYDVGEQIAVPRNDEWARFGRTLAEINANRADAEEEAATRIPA
inactive: [1] 0.029 | [2] 0.078 | [3] -0.031 | [4] 0.096 | [5] 0.015 | [6] -0.132 | [7] 0.001 | [8] -0.011 | [9] -0.041 | [10] -0.012 | [13] -0.058 | [15] 0.046 | [16] -0.009 | [18] 0.024 | [19] -0.008 | [20] -0.025

FARSB (UniProt Q9NSD9)
inactive: [1] 0.003 | [2] -0.014 | [3] -0.033 | [4] 0.007 | [5] 0.021 | [6] -0.053 | [7] -0.014 | [8] 0.033 | [9] -0.005 | [10] -0.001 | [11] -0.019 | [12] -0.005 | [13] -0.019 | [14] 0.006 | [15] 0.032 | [16] -0.001 | [17] 0.02 | [18] 0.027 | [19] 0.002 | [20] -0.014
